Laboratory results taken from the OligoGym collection.
Further: reference of the scale not given here.

These sequences were tested against CHRNE (assay: pooled miR-30 sensor sort-seq; sequence = guide strand). Conditions: shRNA.
With ATAGTTGTTGAAGAGATGGTGA the sensor-assay potency score (higher = more potent) was 0.0987.
TTGCTTTCTGTCAGTACTGTAG showed a sensor-assay potency score (higher = more potent) of -0.702.
TTGCCGTCGTTGTCTACGGCAA showed a sensor-assay potency score (higher = more potent) of -1.16.
In the case of TTCCAGCACAATCTCTGGCAGC, the sensor-assay potency score (higher = more potent) is reported as -0.813.
For TAATCCTGCCAATCGATTCCAA, the sensor-assay potency score (higher = more potent) was -0.67.
TCGATCTTGTTGATGGTCTTGC was tested, and the sensor-assay potency score (higher = more potent) was 0.161.
ATCTTGTTGATGGTCTTGCCGT was tested, and the sensor-assay potency score (higher = more potent) was -1.25.
In the case of TGTGTCGATGTCGATCTTGTTG, the sensor-assay potency score (higher = more potent) is reported as -0.832.
For TCAAACACGAGCTCGCTCCGTG, the sensor-assay potency score (higher = more potent) was -0.0514.
TTAATGACGTAGAAGAGCGGCT was tested, and the sensor-assay potency score (higher = more potent) was -0.711.
TATACCCCCAAAGTCGTCCTTG gave a sensor-assay potency score (higher = more potent) of -0.579.
TAGAAGAGCGGCTTCCGGCGGA showed a sensor-assay potency score (higher = more potent) of 0.192.
With TAGGTGACCTCCACTGCGCAGA the sensor-assay potency score (higher = more potent) was -0.727.
ATGACGAAAATAAGGAACCTGC gave a sensor-assay potency score (higher = more potent) of -1.05.
With TAGATGACGTCAGTCTCCCCTG the sensor-assay potency score (higher = more potent) was -0.628.
TTCAGTATCAGCTCCTCCGCGC showed a sensor-assay potency score (higher = more potent) of -0.412.
With TTTTTCAAAATCAATTTCCTAC the sensor-assay potency score (higher = more potent) was -0.288.

The sequences below were run against CHST7 in the same assay as above. Conditions: shRNA.
In the case of ATACAAGTAGAAAACGTCCGGG, the sensor-assay potency score (higher = more potent) is reported as 0.117.
With TAAATATCCACATTGCACTGTC the sensor-assay potency score (higher = more potent) was 0.728.
TTTTCGTCCAGACACCTGCTGG gave a sensor-assay potency score (higher = more potent) of -1.07.
In the case of TTGGTAGCAAGTCAAGTCCCAG, the sensor-assay potency score (higher = more potent) is reported as -1.13.
With TAGATGTGCTGCTTCTCGCGAG the sensor-assay potency score (higher = more potent) was -0.296.
TCCTTGATGACCACCACCGGGT showed a sensor-assay potency score (higher = more potent) of -1.07.
Sequence AACAGCAGCGCGAACTTGCAGT has a sensor-assay potency score (higher = more potent) of -0.918.
Sequence TTACTGGAAACTTCATCTCAAC has a sensor-assay potency score (higher = more potent) of -1.13.
TTGGGAACCGAGGAGACTGGTT showed a sensor-assay potency score (higher = more potent) of -0.796.
TACAAGTAGAAAACGTCCGGGT was tested, and the sensor-assay potency score (higher = more potent) was 0.0569.
Work on TACCAAATCACATCTCTTCTTT yielded a sensor-assay potency score (higher = more potent) of -0.0966.

What follows are sequences tested against CHSY1 in the same assay as above. Conditions: shRNA.
TTTTACTGTAACTTGGATCATT gave a sensor-assay potency score (higher = more potent) of -0.393.
TTTCCCACTATAAACAATCTTT showed a sensor-assay potency score (higher = more potent) of -0.597.
Work on TTTATCTTTGGGTTCTTTGTGC yielded a sensor-assay potency score (higher = more potent) of 0.332.
TAAATCTCACAAACATGTCGAA showed a sensor-assay potency score (higher = more potent) of -0.309.
TTGAAGTCAATGATGCGCCCTC gave a sensor-assay potency score (higher = more potent) of -0.291.
TTAACAATCACAACAGAACATT gave a sensor-assay potency score (higher = more potent) of -1.42.
TTGCTCGACATCGCTGAAGGAA was tested, and the sensor-assay potency score (higher = more potent) was -0.494.
Work on TTGTGCTCACTCTTCGACCCAG yielded a sensor-assay potency score (higher = more potent) of -0.424.
TGTATTTGCTCGACATCGCTGA was tested, and the sensor-assay potency score (higher = more potent) was 0.246.
In the case of TTCTTTGTGCTCACTCTTCGAC, the sensor-assay potency score (higher = more potent) is reported as -0.347.
Sequence TTTTGCTGAAAGTCTGCTGTAA has a sensor-assay potency score (higher = more potent) of -0.0624.
For TTGTCTTGGACCATGTTCTGTA, the sensor-assay potency score (higher = more potent) was 0.134.
